Compound activity from PubChem.
TDP1 cell noCPT: qHTS for Inhibitors of human tyrosyl-DNA phosphodiesterase 1 (TDP1): qHTS in cells in absence of CPT. actives 15% (n = 420,000). AID 686978, 2013. Potency, µM (highest dose often 46.2 µM), for the others: top-dose activity change, negative = growth inhibition, usual class: inhibitors. DT40 Tdp1-/- hTDP1 cells, no CPT, ATP luminescence, 48 h; also: potency is read from the fitted curve at half-maximal effect; nearly all actives have a fitted effect of over 55% in size
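DT40 Tdp1-/-;hTDP1 cells, no CPT (DMSO vehicle only), 400 cells/well; compounds pin-transferred; ≥48 hr, 37 °C; CellTiter-Glo 30 min RT dark, luminescence read.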
HT1080 IDH1KD tx: qHTS for induction of synthetic lethality in tumor cells producing 2HG: qHTS for the HT-1080-IDH1KD cell line. HT-1080 IDH1 knockdown viability, ATP luminescence, 48 h. Potency, µM (doses to about 46.1 µM), for inactives: at the top dose activity, negative = toxicity, most hits filed as cytotoxic. actives 2% (n = 360,000);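 also: potency is read from the fitted curve at half-maximal effect; 0% = DMSO wells and -100% = cell-free medium wells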
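Luminescent ATP read-out (CellTiter-Glo, 10 min at room temperature) after 48 h compound exposure at 37 °C gave viability of IDH1-knockdown HT-1080 cells. Activity was normalised to DMSO and cell-free wells, then fitted as concentration-response curves.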
IL-1B inflam inh: qHTS for Inhibitors of Inflammasome Signaling: IL-1-beta AlphaLISA Primary Screen; actives 4.7% (n = 360,000); activity change, % at 57.5 µM; THP-1 LPS/ATP IL-1B secretion, AlphaLISA, 16 h; stronger effect = lower value; in the data active = activity change below about -50%; inconclusive = mostly about -30% to -49%
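Secreted IL-1B measured by AlphaLISA bead assay after 16 h compound exposure of THP-1 cells; compounds (final up to 57.5 uM) added 1 h before LPS (250 ng/mL) and ATP (1.25 mM) stimulation; lower signal means less secretion.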
HT1080-NT tox: qHTS for induction of synthetic lethality in tumor cells producing 2HG: qHTS for the HT-1080-NT fibrosarcoma cell line; HT-1080-NT fibrosarcoma viability, CellTiter-Glo ATP luminescence, 48 h; Potency, µM (titrated, usually from 46.1 µM), for the others: at the highest dose activity, negative = less viability, actives largely listed as cytotoxic; actives 1.6% (n = 360,000);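 also: NT is the 2HG producing partner of a matched IDH1 knockdown line; potency is read from the fitted curve at half-maximal effect; 0% = DMSO-treated cells and -100% = media-only wells without cells; nearly all actives have a fitted effect of over 55% in size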
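Luminescent CellTiter-Glo readout after 48 hours of compound exposure at 37 degrees C defined viability of HT-1080-NT cells. Activity was normalized to DMSO wells and cell-free media wells; concentration-response curves were fitted and assigned curve classes.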
uPA surface inh: qHTS for Inhibitors of Cell Surface uPA Generation. cell surface uPA generation assay, qHTS. Potency, µM (highest dose often 38.3 µM), for the others: at the top dose activity change, negative = inhibition, actives largely listed as inhibitors. actives 0.31% (n = 330,000); active = well fitted inhibition curve with a large enough effect; inconclusive = small, poorly fitted or top-dose-only effect; inactive = no such curve, though single readings can be large or run the other way; tested in mouse RAW 264.7 cells; also: potency is read from the fitted curve at half-maximal effect; nearly all actives have a fitted effect of over 55% in size
DT40 TDP1 CPT: qHTS for Inhibitors of human tyrosyl-DNA phosphodiesterase 1 (TDP1): qHTS in cells in presence of CPT. actives 12% (n = 420,000). chicken DT40 Tdp1-/-;hTDP1 cells + 20 nM CPT, ATP luminescence, 48 h. Potency, µM (doses to about 46.2 µM), for inactives: at the highest dose activity change, negative = growth inhibition, hits mostly inhibitors; also: potency is read from the fitted curve at half-maximal effect; nearly all actives have a fitted effect of over 55% in size
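Chicken DT40 Tdp1-/- cells stably complemented with human TDP1 were seeded at 400 cells/well in medium containing 20 nM camptothecin, exposed to pin-transferred compounds, and grown at 37 °C for at least 48 hr. Viability was read as ATP luminescence.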
* hit, by the source's call; ? = inconclusive; . = not tested or not shown; [ ] = dose if it differs, or a comment. The list is not random: actives were taken first. Their share in the collection is about 19%. Unless noted, calls follow the shape of the dose curve; as a rule, active = well fitted curve in the direction sought with a large enough effect; inconclusive = small, poorly fitted or top-dose-only effect, or another doubt; inactive = no such curve, though single readings can be large; an effect the other way counts as inactive or inconclusive. Unless noted, % is scaled to controls: 0 for no effect and ±100 for the full control effect.

SMILES	TDP1 cell noCPT	HT1080 IDH1KD tx	IL-1B inflam inh	HT1080-NT tox	uPA surface inh	DT40 TDP1 CPT
CCCS(=O)(=O)c1c(S(=O)(=O)CCC)c2cc(-c3ccncc3)ccn2c1C(=O)OC	?	-13%	-69*	-19%	-12%	?
COCCNC(=O)C(=O)NCC1OCCN1S(=O)(=O)c1cc(F)ccc1F (stereo not drawn)	1%	7%	26	19%	-3%	4%
O=C(Nc1ccc(N2CCN(C(=O)c3ccccc3)CC2)cc1)c1ccc(Br)o1	?	6%	-54*	2%	9%	16µM*
Cc1ccc(-c2ccc(=O)n(Cc3cccc(Br)c3)n2)cc1	-18%	-12%	-78*	-22%	0%	-1%
CCc1ccc(S(=O)(=O)c2nnn3c2nc(Nc2cc(OC)ccc2OC)c2sccc23)cc1	-11%	.	.	.	.	-12%
COc1ccc(C(=O)Nc2ccccc2N2CCOCC2)cc1S(=O)(=O)N1CCCC1	18µM*	13%	8	8%	-6%	?
Cc1ccc(Cl)cc1N1CCN(C(=O)C2CCN(S(=O)(=O)c3cccc4nonc34)CC2)CC1	7.3µM*	.	.	.	.	12µM*
CCCc1cc(C(=O)Nc2ccc(CC)cc2)no1	7%	-19%	-1	-26%	1%	2%
O=C(Nc1nc2ccc(F)cc2s1)c1ccc([N+](=O)[O-])o1	7.3µM*	-27%	-101*	?	.	6.5µM*
CCOC(=O)[C@]12CCCC=C1N(CCc1ccc(OC)c(OC)c1)C(=O)[C@H](CC(=O)N1CCCC1)C2	9.2µM*	-20%	-11	0%	.	12µM*
Cc1cccc2[nH]cc(/C=C3/C=Nc4ccccc43)c12	4µM*	.	.	.	.	7.9µM*
O=C(NCC1(c2ccccc2)CCCC1)C(=O)Nc1cccc(Br)c1	-29%	.	.	.	.	-8%
CC(C)n1cnc2c(NCc3ccc(S(N)(=O)=O)cc3)nc(NCc3ccc(S(N)(=O)=O)cc3)nc21	-1%	10%	19	4%	5%	6%
CCCCCCc1nnc(N)s1	-2%	4%	-2	14%	.	4%
CCOC(=O)c1c(C)c(-c2ccccc2)n(CC(=O)Nc2cc(C)ccc2OC)c1C	18µM*	.	.	.	.	?
Cc1ccc(C2CC(c3cccc(C)c3)n3ncnc3N2)cc1 (stereo not drawn)	?	-3%	-10	-9%	1%	15µM*
CCOC(=O)C1=CN(Cc2cccc(F)c2)S(=O)(=O)N(CC)C1c1ccc(Br)cc1F (stereo not drawn)	?	-9%	0	1%	9%	?
CC1CCN(Cc2c(C(=O)N/N=C/c3cccc(C(F)(F)F)c3)nnn2-c2nonc2N)CC1	15µM*	?	-5	-18%	-7%	15µM*
COCCCn1c(=N)c(C(=O)NCc2ccco2)cc2c(=O)n3ccccc3nc21	-28%	.	.	.	.	-1%
Cc1ccc(CN2CCc3nc(N4CCN(c5ccccc5F)CC4)ncc3C2)s1	1%	.	.	.	.	-9%
C=CCOC(=O)C1=C(C)NC(SCC(=O)Nc2nccs2)=C(C#N)C1c1cccs1 (stereo not drawn)	?	?	-17	?	1%	?
CC1CCN(Cc2c(C(=O)N/N=C/c3ccc(C(F)(F)F)cc3)nnn2-c2nonc2N)CC1	?	26µM*	-5	?	0%	?
CCOP(=O)(OCC)C(Nc1ccccc1)c1cccnc1 (stereo not drawn)	-13%	15%	19	0%	7%	6%
COc1ccc(CNC(=O)[C@H](C)NC(=O)C2CCN(S(=O)(=O)c3ccccc3)CC2)cc1	-3%	6%	32	0%	3%	-15%
CC(C)CCOC(=O)C1C(c2ccccc2)C(C(=O)O)C1c1ccccc1 (stereo not drawn)	1%	3.7µM*	8	7.3µM*	-1%	1%
SMILES	TDP1 cell noCPT	HT1080 IDH1KD tx	IL-1B inflam inh	HT1080-NT tox	uPA surface inh	DT40 TDP1 CPT
CCOCC(=O)Nc1ccc([N+](=O)[O-])cc1OC	-16%	-4%	-62*	-7%	-4%	17%
O=C(c1cccc(S(=O)(=O)N2CCOCC2)c1)N1CCCc2ccccc21	-13%	2%	2	-4%	1%	-23%
O=C(Cn1nc([N+](=O)[O-])nc1Br)NC(c1ccccc1)c1ccccc1	16µM*	3%	?	5%	-4%	21µM*
O=C(Nc1ccc(Cl)cc1)Nc1nnc(SCc2ccccc2)s1	?	10%	-17	12%	9%	?
Cc1ccccc1NC(=O)Cn1c(=O)oc2cc(Br)ccc21	13µM*	.	.	.	.	?
CSCCC(NC(=O)c1ccco1)C(=O)Nc1ccncc1 (stereo not drawn)	2%	3%	19	11%	1%	3%
N#Cc1ccc(CN(Nc2ccccc2)c2ccccc2)cc1	21µM*	-17%	49	?	.	18µM*
CC(C(=O)c1ccc(-c2ccccc2)cc1)[n+]1ccccc1 (stereo not drawn)	2.1µM*	?	-13	-11%	-17%	2.6µM*
COc1ccc(CN(CCN)C2CC(C)N(C)CC2C)cc1 (stereo not drawn)	-3%	-3%	-22	-1%	11%	-15%
COc1ccc(N2CCN(C(c3cccs3)C(C)NC(=O)C(=O)N3CCCCC3)CC2)cc1 (stereo not drawn)	-4%	-2%	5	0%	-3%	-14%
COc1ccc(C2CC(=O)Nc3c2c(C)nn3-c2nc(C)cc(C)n2)c(OC)c1OC (stereo not drawn)	-22%	.	.	.	.	-16%
CCCCNC(=O)CSc1nc2n[nH]c(C)c2c(=N)n1-c1ccccc1CC	10µM*	.	.	.	.	15µM*
COc1ccc(N2CCN(C(=O)C3CCN(S(=O)(=O)c4ccccc4)CC3)CC2)cc1	?	-6%	-28	-10%	2%	-25%
CN(C)CCCN(C(=O)CCSc1ccccc1)c1nc2cc3c(cc2s1)OCO3	13µM*	18µM*	-104*	?	-2%	8.2µM*
CCN1CCCC1CNC(=O)c1cnn(-c2nccc(-c3ccc(C)o3)n2)c1C1CC1 (stereo not drawn)	-4%	.	.	.	.	1%
CCCN(C(=O)c1cc(S(=O)(=O)N(C)c2ccc(OCC)cc2)ccc1C)C1CCS(=O)(=O)C1 (stereo not drawn)	26µM*	-1%	-12	-2%	-8%	?
